Rows were chosen to be rich in hits. Some 5% of all compounds tested hit in one or more screens of this group.
SENP8 block-1 – human SENP8 protease inhibitors, primary screen, biochemical, fluorescence, Nedd8 protein substrate, uHTS. Sentrin-specific protease 8 (Homo sapiens), Q96LD8. hit rate 0.64% among 360,000. inhibition, % at 20 µM. recombinant SENP8; in the data active means inhibition mostly above about 40%, no sharp cut-off; inactive means mostly below about 27%
SENP6 block – SENP6 protease inhibitors, primary screen, biochemical, luminescence, uHTS. hit rate 1.8% among 330,000. Recombinant SENP6 catalytic domain, aminoluciferin luminescence. Sentrin-specific protease 6 (Homo sapiens), Q9GZR1. inhibition, % at 10 µM. AID 2599, 2010;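 active means inhibition above about 50% at the single tested dose, limit read from the data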
Target sequence (Q9GZR1 628-1112 limits assumed): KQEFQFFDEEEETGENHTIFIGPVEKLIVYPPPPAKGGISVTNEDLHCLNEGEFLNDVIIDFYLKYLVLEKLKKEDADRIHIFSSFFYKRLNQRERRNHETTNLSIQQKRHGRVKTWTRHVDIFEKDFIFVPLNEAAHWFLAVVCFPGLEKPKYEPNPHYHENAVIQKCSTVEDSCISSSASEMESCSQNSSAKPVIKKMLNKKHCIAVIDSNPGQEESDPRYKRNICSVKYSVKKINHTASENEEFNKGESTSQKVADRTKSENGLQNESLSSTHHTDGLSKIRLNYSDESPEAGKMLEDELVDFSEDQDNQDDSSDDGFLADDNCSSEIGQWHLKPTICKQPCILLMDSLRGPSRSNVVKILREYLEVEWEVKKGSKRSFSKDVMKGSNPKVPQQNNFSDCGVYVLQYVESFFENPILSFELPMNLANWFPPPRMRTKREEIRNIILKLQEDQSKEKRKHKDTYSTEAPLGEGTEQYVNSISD
SENP8 block-2 – SENP8 protease inhibitors, primary screen, biochemical, luminescence. inhibition, % at 10 µM. purified SENP8, Z-RLRGG-aminoluciferin cleavage. hit rate 1.2% among 330,000. AID 2540, 2010. Sentrin-specific protease 8 (Homo sapiens), Q96LD8; in the data active means inhibition above about 50%
EBI2 antag – EBI2 receptor antagonists, beta-arrestin recruitment, primary screen, cell-based, luminescence, 7a,25-OHC stimulation, uHTS; G-protein coupled receptor 183 (Homo sapiens), P32249; 7a,25-OHC stimulated; inhibition, % at 5 µM; hit rate 0.81% among 360,000; AID 651636, 2012; in the data active means inhibition above about 38%;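 further: enzyme fragment complementation signal reports receptor beta-arrestin coupling in cells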
SENP7 block – SENP7 protease inhibitors, primary screen, biochemical, luminescence, uHTS; Sentrin-specific protease 7 (Homo sapiens), Q9BQF6; recombinant SENP7, Z-RLRGG-aminoluciferin luminescence, 40 min; inhibition, % at 5 µM; hit rate 1.5% among 330,000; AID 434973, 2010;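 active means inhibition above about 50% at the single test dose, limit read from the data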
AHR act – AHR activators, primary screen, cell-based, luminescence, luciferase reporter, human; Aryl hydrocarbon receptor (Homo sapiens), P35869; AHR-responsive luciferase reporter cells; activation, % at 5 µM; hit rate 2.5% among 320,000; AID 2796, 2010; in the data active means activation above about 47%
Large screens that a line does not name were inactive.

CCOc1cc2[nH]c(=S)n(Cc3ccc(C(=O)O)cc3)c(=O)c2cc1OCC	none (no result: AHR act)
C=CCn1cccc(C(=O)Nc2ccc(C)cc2)c1=O	AHR act 55.2
N#Cc1sc2nc(C3CC3)cc(-c3ccccc3)c2c1N	none
Cc1nc(NCCc2cnc[nH]2)c2oc3ccccc3c2n1	AHR act 52.9
CCc1nnc(NC(=O)c2ccc3nc(CC)c(CC)nc3c2)s1	none
CCOC(=O)C1(C)CCN1C(=O)c1cc(F)cc(F)c1 (stereo unspecified)	none (no result: SENP6 block, SENP8 block-2, SENP7 block, AHR act)
N/C(=N\OC(=O)c1cc(Cl)ccc1Cl)c1cccnc1	none
C=CCNC(=S)N/N=C/c1ccc(-c2ccc(Cl)cc2Cl)o1	AHR act 61.2
COc1ccccc1NCCC(=O)OCC(=O)Nc1cc([N+](=O)[O-])ccc1F	none
CC(C)CCOc1ccc(CO[C@@H]2[C@H]3OC(C)(C)O[C@H]3O[C@@H]2C(O)CO)cc1 (stereo partly specified)	none
NC(=S)N=Nc1c(O)n(C2OC(=O)c3ccccc32)c2ccccc12 (stereo unspecified)	SENP8 block-1 49.3
CCn1c2ccc(F)cc2c2nnc(NN)nc21	none
COc1ccc(NC(=O)/C(Cl)=C(/Cl)S(=O)(=O)Cc2ccccc2)cn1	EBI2 antag 61 (no result: SENP6 block, SENP8 block-2, SENP7 block, AHR act)
CC(Oc1ccccc1)C(=O)Nc1ccc(NC(=O)c2ccccc2)cc1 (stereo unspecified)	none
NC(=O)c1ccc(Cn2c(C(=O)c3cc(Cl)c(N)c(Cl)c3)c3ccccc3[n+]2[O-])cc1	AHR act 78
O=C(NN1C(=O)/C(=C\c2ccc(O)c([N+](=O)[O-])c2)SC1=S)c1ccccc1Cl	SENP8 block-1 67.7
CN(C)S(=O)(=O)c1cc(NC(=O)c2ccc(-n3ccnc3)c([N+](=O)[O-])c2)ccc1Cl	AHR act 53.1
COCCNC(=O)c1cc2c(-c3ccc(Cl)cc3)nn(C)c2s1	AHR act 59.1
COc1cccc(/C=N/Nc2ncccc2[N+](=O)[O-])c1OC	SENP6 block 98.5, SENP8 block-2 95.1, SENP7 block 98.3
CCN1CCN(Cc2ccc(NC(=O)c3ccc(C)c(NC(=O)c4c[nH]c5cc(C(F)(F)F)ccc5c4=O)c3)cc2C(F)(F)F)CC1	none
CCOC(=O)CNC(=O)c1ccc(SCC)cc1	none
COc1cc(C)cc(C(=O)O)c1C1=C(O)c2cccc(O)c2C(=O)C1=O	SENP8 block-1 55.2
CC(=O)Nc1nc(CC(=O)c2ccccc2)cs1	AHR act 57.7
O=C(NCC1CCCO1)c1ccc(CSCc2cccc(F)c2)o1 (stereo unspecified)	none
COc1ccccc1CNC(=O)c1cnc2sccn2c1=O	AHR act 53.1
COc1ccc(Nc2cc(C)nc3ncnn23)cc1Cl	AHR act 67.6
S=C(Nc1cc(Cl)cc(Cl)c1)N1CCN(c2ccccn2)CC1	none (no result: AHR act)
CCSc1nnc(NC(=O)c2ccc3ccccc3n2)s1	AHR act 64
C=CCOC(=O)c1ccccc1C(=O)OCC1CO1 (stereo unspecified)	none (no result: SENP6 block, SENP8 block-2, SENP7 block, AHR act)
Cc1ccc(S(=O)(=O)/N=C2/C=C(Sc3ncn[nH]3)C(=O)c3ccccc32)c(C)c1	AHR act 49.9 (no result: SENP8 block-1, SENP6 block, SENP8 block-2, EBI2 antag, SENP7 block)
CCOC(=O)C(C)Sc1nc(-c2ccccc2)nc2ccccc12 (stereo unspecified)	none
CCN(CC)S(=O)(=O)c1ccc(OC)c(NC(=O)c2ccc3c(c2)OCO3)c1	none
COc1cc(/C=C2\SC(=S)NC2=O)ccc1OS(=O)(=O)c1ccccc1	SENP6 block 59 (no result: SENP8 block-1, EBI2 antag)
NCCCn1c(C(=O)c2cc(Cl)c(N)c(Cl)c2)c2ccc([N+](=O)[O-])cc2[n+]1[O-]	AHR act 115
CCN(CC(=O)Nc1ccc(NC(C)=O)cc1)C(=O)c1cccnc1Sc1ccc(C)c(C)c1	none
CCCCc1ccc(NC(=S)NCCN2CCOCC2)cc1	none
CCOc1ccc(C(=O)Nc2cccc3cccnc23)cc1	AHR act 52
COC(=O)c1cn(C(=O)c2cccc(C)c2)c2ccccc12	none
COc1cccc(/C=N/NC(=S)Nc2cccnc2)c1	AHR act 58
Cc1ccc(N2C(=O)N(CC(=O)NCc3ccccc3Cl)C(=O)C2C)cc1 (stereo unspecified)	none
COc1cccc(NC(=O)N2CCN(c3cccc(C)c3C)CC2)c1	EBI2 antag 78.0

Screens: PubChem BioAssay, several laboratories
